Reference: PubChem BioAssay AID687014 (The Scripps Research Institute Molecular Screening Center, 2013)
The campaign covered roughly 370,000 compounds. About 6,800 (1.8%) were called active. What follows is part of a selection rich in actives, with near analogues and random picks from the rest. Values without a mark were called inactive.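 The calls were made as follows: active = activation above a cutoff set at the mean of all screened compounds plus 3 SD (cut at about 10% in these data); inactive = the rest.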

These molecules were tested on Nuclear hormone receptor DAF-12 (Heterodera glycines), GAL4 fusion (assay: H. glycines DAF-12 receptor agonists, primary screen, cell-based, luminescence, HEK293, GAL4 fusion, UAS-luciferase (AID 687014;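 also: 0% = DMSO wells and 100% = sodium butyrate wells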)). Settings: HEK293 GAL4-hgDAF12 UAS-luciferase reporter, agonist luminescence; at 6.8 µM; active compounds read high; normalized to butyrate control.
`O=C(Nc1ccc(Br)cc1)OCCN1C(=O)CCC12CCC(c1ccccc1)CC2` (configuration not stated) was tested, and the activation was -0.22%.
With `CC(C)(C)OC(=O)NCc1cc(F)ccc1/C=C/S(=O)(=O)NCCc1ccccc1` the activation was 0.64%.
`c1csc(-c2nnc(SCc3nc4ccccc4[nH]3)o2)c1` gave an activation of -0.48%.
In the case of `COc1ccc2c(c1)O/C(=C\c1ccccc1O)C2=O`, the activation is reported as 13% (active).
For `CC(C)(C)C1CCC(=NNC(=O)c2ccc(Br)o2)CC1` (configuration not stated), the activation was 11.6% (active).
In the case of `COc1ccc(/C=C/C(=O)OCC(=O)Nc2cccc(Oc3ccccc3)c2)c(OC)c1`, the activation is reported as 2.49%.
`COc1ccc(OCC(=O)NN2Cc3ccccc3C2=N)cc1` showed an activation of 1.16%.
Work on `Cc1cc2c(=O)n(CC(=O)NCC(=O)Nc3ccc(C(C)C)cc3)cnc2s1` yielded an activation of 1.17%.
`COC(=O)Nc1nc2ccc(C(=O)C3CC3)cc2[nH]1` gave an activation of 6.35%.
Work on `O=C(NC(=S)Nc1ccccc1C(=O)O)c1ccc(-c2ccc(Br)cc2)o1` yielded an activation of -2.39%.
`O=C(CNC(=O)c1ccccc1F)c1ccc(Br)cc1` was tested, and the activation was 11.4% (active).
Work on `CC1CCN(C(=O)c2ncn3c2C(=O)N[C@@H](C)C3)CC1` yielded an activation of 0.1%.
In the case of `COCCCNC(=O)C[C@H]1C[C@@]2(C(=O)OC)C(=C[C@H](C(C)(C)C)O[C@@H]2C)N(Cc2ccc3c(c2)OCO3)C1=O`, the activation is reported as 1.15%.
`O=C(Nc1c(Cl)c(C2CC2)nn1-c1ccccc1)C(Cl)(Cl)Cl` was tested, and the activation was -2.93%.
Molecule `CN(CC(=O)Nc1c(Cl)cccc1Cl)C(=O)CC1OC(=O)c2ccccc21` (configuration not stated) has an activation of -1.08%.
Work on `O=C(NCCc1ccc(F)cc1)c1n[nH]c2ccccc12` yielded an activation of 4.51%.
`O=S(=O)(Nc1ccccc1Cl)c1cccc2nsnc12` showed an activation of -1.42%.
In the case of `Clc1ccc(-c2cc(-c3ccccn3)on2)c(Cl)c1`, the activation is reported as 11.2% (active).
Molecule `C=CCN1C(=O)[C@H](CC(=O)N2CCN(C(=O)OCC)CC2)[C@@]2(C(=O)OCC)CCCC=C12` has an activation of 0.53%.
Work on `C/C(=N/O)c1ccc(N2C(=O)C3C4C=CC(C3C2=O)C2C3C(=O)N(c5ccc(/C(C)=N/O)cc5)C(=O)C3C42)cc1` (configuration not stated) yielded an activation of -2.43%.
With `COc1ccc(-c2csc(Nc3ccccn3)n2)cc1` the activation was 16.9% (active).
`CCCCNc1cccc2c1S(=O)(=O)N[C@@H](C)CO2` gave an activation of 0.24%.
In the case of `O=c1c2c(nc3cc(-c4cccc(Cl)c4)[nH]n13)CCCC2`, the activation is reported as 18.1% (active).
Molecule `CCOc1c(N2CCCCC2)c(=O)c1=O` has an activation of -2.21%.
`CCOC(=O)[C@@]12CN(C(=O)OC(C)(C)C)CC=C1N(Cc1ccc(OC)cc1)C(=O)[C@H]2CC(=O)NCc1ccc(OC)c(OC)c1` gave an activation of -0.18%.
In the case of `C#CCN([C@H](C(=O)OC)C(C)CC)S(=O)(=O)c1ccccc1Br` (some centres not stated), the activation is reported as 0.28%.
Work on `Cc1ccc2nc(-c3ccc(CN4CCC(n5cc(-c6ccccc6)[nH]c5=O)CC4)cc3)c(-c3ccccc3)nc2c1` yielded an activation of 0.94%.
For `Cc1cc(C)c(C#N)c(SCC(=O)Nc2ccccc2)n1`, the activation was 11.8% (active).
Molecule `CCCNC(=O)C1CC(=O)N(c2ccc(OCC(=O)Nc3cccc(C)c3C)cc2)C1` (configuration not stated) has an activation of 0.77%.
With `Cc1ccccc1NC(=O)COC(=O)c1ccc(Sc2ncn[nH]2)c([N+](=O)[O-])c1` the activation was 1.49%.
In the case of `O=C(O)c1ccccc1CSc1nc2ccccc2s1`, the activation is reported as 10.6% (active).
For `COc1ccc([C@H]2OC(=O)C[C@H]2C(=O)N2CCN(c3ccccc3F)CC2)cc1OC`, the activation was 0.07%.
For `C=CCN1[C@H](CC(C)C)COc2cccc(N3CCCC3)c2S1(=O)=O`, the activation was 1.57%.
Molecule `CCOc1ccc(N2CC(C(=O)NCc3ccccn3)CC2=O)cc1` (configuration not stated) has an activation of -1.47%.
Molecule `CC(C)CNC(=O)OCc1cn(Cc2ccc(F)cc2)nn1` has an activation of 0.8%.
For `COc1ccc(/C(N)=N/OC(=O)CCCc2ccccc2)cc1`, the activation was -0.4%.
`COc1ccccc1-c1cc(C(=O)N2CCCCC2)no1` was tested, and the activation was 11.7% (active).
In the case of `CCCCCN1CCCCC(NC(=O)C(C)CCC)C1=O` (configuration not stated), the activation is reported as 2.68%.
With `Cc1ccc(C(=O)Nc2ncccc2C)cc1S(=O)(=O)N1CCOCC1` the activation was 1.72%.
In the case of `Cc1ccc(NC(=O)c2ccc(Cl)nc2)cc1S(=O)(=O)N1CCOCC1`, the activation is reported as 3.09%.
Work on `CC(NC(=O)c1cccc2ccccc12)c1ccc2c(c1)CCCC2` (configuration not stated) yielded an activation of 1.33%.
For `Cc1ccc(Cn2cc(CN3[C@@H](C)COc4cc(Br)ccc4S3(=O)=O)nn2)cc1`, the activation was -0.49%.
With `CC(C)(C)OC(=O)N[C@H](C(=O)OC(C)(C)C)c1ccc(Br)cc1` the activation was 2.51%.
`CC(C)Nc1nnc(SCC(=O)c2c[nH]c3ccccc23)s1` was tested, and the activation was -0.17%.
`O=S1(=O)c2c(cccc2N2CCSCC2)Oc2ccccc2CN1Cc1cn(Cc2ccc(F)cc2)nn1` gave an activation of -4.41%.
With `O/N=C(\c1ccc2c(c1)OCCO2)C1CCCCC1` the activation was -1.1%.
For `O=C(Oc1ccc([N+](=O)[O-])cc1)c1ccc2ccccc2n1`, the activation was 3.74%.
`COc1cc(NC(=O)CN(C)S(=O)(=O)c2ccc3nc(C)sc3c2)cc(OC)c1` showed an activation of -1.83%.
Work on `COc1cccc(NC(=O)N(C)C[C@@H]2OCc3cn(nn3)CCCC(=O)N([C@@H](C)CO)C[C@H]2C)c1` yielded an activation of -1.94%.
`COc1ccccc1CCNS(=O)(=O)c1cc2c3c(c1)C(C)C(=O)N3CCC2` (configuration not stated) was tested, and the activation was -1.65%.
`COC(=O)c1cc(S(=O)(=O)N2CCN(C(=O)C3CCCO3)CC2)cn1C` (configuration not stated) was tested, and the activation was -0.48%.
In the case of `c1cnc(N2CCN(c3ccc4ccccc4n3)CC2)nc1`, the activation is reported as 13.8% (active).
`O=C(Nc1cc(-c2nc3ncccc3o2)ccc1Cl)c1ccco1` was tested, and the activation was 2.36%.
With `CCCC1(C(=O)OCC)NC(c2ccc(N(C)C)cc2)C2C(=O)N(c3ccc4c(c3)OCCO4)C(=O)C21` (configuration not stated) the activation was -2.1%.
For `O=C(CCSc1ccccc1)N1CCN(c2ccccc2F)CC1`, the activation was 14.2% (active).
`Cc1ccc(NC(=O)c2cc(C)nn2-c2ccccc2)c(C)c1` gave an activation of -1.76%.
With `Nc1cccc2c1C(=O)N(Cc1nnc(-c3ccccc3Br)o1)C2=O` the activation was -2.29%.
With `Cc1nc2ccc(S(=O)(=O)N(C)CC(=O)NC(C)c3ccccc3)cc2s1` (configuration not stated) the activation was -1.17%.
`Nc1nc(SCC(=O)Nc2ccc(Cl)c([N+](=O)[O-])c2)n[nH]1` showed an activation of -3.01%.
`CC(C)=CCN1CCN(Cc2ccc(Oc3ncccn3)cc2)CC1CCO` (configuration not stated) showed an activation of 3.6%.
`C=CCN1C(=O)[C@H](CC(=O)NCCCN2CCCC2=O)[C@@]2(C(=O)OCC)CCCC=C12` showed an activation of -1.4%.
For `CN(C)C(=O)N1CCN(C(=O)[C@@H](Cc2ccccc2)NC(=O)[C@H]2O[C@@H](n3ccc(N)nc3=O)[C@H](O)[C@@H]2O)CC1`, the activation was 1.19%.
